This note sets out measurements from PubChem BioAssay.

Molecules are shown by their SMILES.

For the first test, the system named is Sam68 (KHDRBS1). The test is described as follows: Sam68 small-molecule binders, primary screen, biochemical, small-molecule microarray, 635 nm fluorescence (AID 1125).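 Further: score merges 667 nm channel intensity with signal to noise over triplicate slides.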 The note with it: small-molecule microarray binding, higher = more signal.
As to `C=CCOC(=O)[C@@H]1[C@H]2C(=O)O[C@H](c3ccccc3)[C@H](c3ccccc3)N2[C@H](c2ccc(OCCOC(=O)[C@@H]3C[C@@H]4C(=O)N5CCC[C@H]5C(=O)N4[C@@H]3c3ccc(O)cc3)cc2)[C@@]12C(=O)Nc1ccc(I)cc12`, the composite z-score turned out to be 1.19.

In turn, `COc1cc2c(cc1OC)CN(C(=O)[C@H]1[C@@H]3C(=O)O[C@@H](c4ccccc4)[C@@H](c4ccccc4)N3[C@@H](c3ccc(O)cc3)[C@]13C(=O)Nc1ccc(C#CC4=CCCCC4)cc13)CC2` gave a composite z-score of 1.31.

Compound `COc1ccc(C(=O)Nc2ccc(CN3C(=O)[C@@]4(O[C@@H](CC(=O)N5CCC[C@H]5CO)[C@H]([Si](C)(C)c5ccc(OC)cc5)[C@H]4C)c4ccccc43)cc2)cc1` showed a composite z-score of 1.31.

Take `[N-]=[N+]=NCc1ccccc1C[C@]1(C(=O)NCC(O)CO)N=C(c2ccc(OCCCO)cc2)O[C@H]1c1ccccc1` (stereo partly drawn): the composite z-score is -0.236.

Turning to `COc1ccc([Si](C)(C)[C@H]2[C@H](CCO)O[C@@]3(C(=O)N(Cc4ccc(N5C(=O)COc6ccccc65)cc4)c4ccccc43)[C@@H]2C)cc1`, the composite z-score was 0.504.

`C=C(COC)/C(=C/C[C@H](OC(=O)c1ccncc1)c1ccc(OCCO)cc1)c1cnc2ccccc2c1` returned a composite z-score of 1.29.

As to `C=CCOC(=O)[C@@H]1[C@H]2C(=O)O[C@H](c3ccccc3)[C@H](c3ccccc3)N2[C@H](c2ccc(OCCOC(=O)[C@@H]3C[C@@H]4C(=O)N[C@@H](Cc5ccccc5)C(=O)N4[C@@H]3c3ccc(O)cc3)cc2)[C@@]12C(=O)Nc1ccc(I)cc12`, the composite z-score was found to be 1.

A further test concerns Chordin-like protein 2 (CHRDL2). The test is described as follows: CHRDL2 small-molecule binders, primary screen, biochemical, small-molecule microarray, 635 nm fluorescence (AID 1126).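 Further: printed compound slides probed with Chrdl2 protein at 4 µg/mL for 1 h at 4 C; score merges 667 nm emission intensity with signal to noise over three replicate slides.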 The note with it: small-molecule microarray binding, fluorescence 635 nm; higher = more signal.
`COCC(=C=CC[C@@H](O)c1ccccc1OCCO)C[C@@H](O)c1cc(Cl)cc(Cl)c1O`: the composite z-score came to 0.476.

As for `COc1ccc(C(=O)Nc2ccc(CN3C(=O)[C@@]4(O[C@@H](CCO)[C@H]([Si](C)(C)c5ccc(OC)cc5)[C@H]4C)c4ccccc43)cc2)cc1`, the composite z-score is 0.959.

Consider `O=C1O[C@H](c2ccccc2)[C@H](c2ccccc2)N2[C@H]1[C@@H](C(=O)O)[C@]1(C(=O)Nc3ccc(C#CCCO)cc31)[C@H]2c1ccc(O)cc1`, for which the composite z-score is -0.823.

Take `C=CC[C@@]1(C(N)=O)N=C(c2ccc(OCCCO)cc2)O[C@@H]1c1ccccc1CN=[N+]=[N-]`: the composite z-score is -0.41.

With `COCCOC(=O)N1C(=O)[C@@]2(c3cc(C#CC4=CCCCC4)ccc31)[C@H](C(=O)N1CCc3cc(OC)c(OC)cc3C1)[C@H]1C(=O)O[C@H](c3ccccc3)[C@H](c3ccccc3)N1[C@@H]2c1ccc(OCCO)cc1`, the composite z-score is 0.69.

On to `COc1ccc(C(O)C2C=CC3C(=O)N(c4ccccc4)C(=O)C3N2Nc2ccccc2F)cc1OCc1ccccc1` (stereo not drawn), for which the composite z-score was -0.175.

For `C=C(COC)/C(=C/C[C@@H](OC(C)=O)c1ccc(CO)o1)c1cnc2ccccc2c1`, the composite z-score turned out to be 1.39.

Take `O=C1C[C@]2(c3ccc([N+](=O)[O-])cc3)C(=O)N(CCN3CCOCC3)c3cc(CO)ccc3[C@H]2N1C1CCCCC1`: the composite z-score is -0.337.

In turn, `COC(=O)C=C(CC(O)c1cccc(Cl)c1)OC` (stereo not drawn) returned a composite z-score of 0.091.

`COc1cc2c(cc1OC)CN(C(=O)[C@@H]1[C@H]3C(=O)O[C@H](c4ccccc4)[C@H](c4ccccc4)N3[C@H](c3ccc(O)cc3)[C@@]13C(=O)Nc1ccc(C#CC4(O)CCCCCC4)cc13)CC2`: the composite z-score amounted to 1.03.

The compound `[N-]=[N+]=NCc1ccccc1C[C@@]1(C(=O)NCC(O)CO)N=C(c2ccc(OCCCO)cc2)O[C@@H]1c1ccccc1N=[N+]=[N-]` (stereo partly drawn) registered a composite z-score of -0.655.

`CCOC(=O)C[C@H]1[C@H](OC(=O)Cc2ccc3c(c2)OCO3)[C@@H](NC(=O)c2ccc(-c3ccccc3)cc2)c2cc(OCCCO)ccc2N1C(=O)c1ccc2ccccc2n1` had a composite z-score of 0.415.

Turning to `O=C(NCc1ccccc1)[C@@]1(Cc2ccccc2)N=C(c2ccc(OCCCO)cc2)O[C@H]1c1ccccc1`, the composite z-score is -1.46.

With `O=C1NC(=O)C2C1C=CC(C(O)c1ccccc1)N2Nc1ccc(Cl)cc1Cl` (stereo not drawn), the composite z-score is -0.238.

`CN(C)CCCNC(=O)[C@@]1(c2ccc([N+](=O)[O-])cc2)CC(=O)N(C2CCCCC2)[C@@H]1c1ccc(CO)cc1` displayed a composite z-score of -0.357.

For `COC(=O)[C@@]1(Cc2ccccc2)[C@H]2c3cc(C(=O)N4CCCC4)n(Cc4cccc5ccccc45)c3C[C@H]2CN1C(=O)c1ccccc1`, the composite z-score was -0.975.

On to `CC(C)(C)OC(=O)CC[C@@]1(C(N)=O)N=C(c2ccc(OCCCO)cc2)O[C@@H]1c1ccccc1`, for which the composite z-score is -0.796.

For the compound `COc1cc2c(cc1O)C=[N+](Cc1cccc(OC(F)(F)F)c1)CC2`, the composite z-score was 0.156.

Take `C=C(C)C1C(=C)CN([C@H](CO)c2ccccc2)C1=O` (stereo partly drawn): the composite z-score was determined as 0.117.

`COCCCNC(=O)C1N=C(c2ccc(OCCCO)cc2)N(c2ccccc2)O1` (stereo not drawn) returned a composite z-score of -0.289.

On to `C=CC[C@@]1(C(=O)NCc2ccccc2)N=C(c2ccc(OCCCO)cc2)O[C@@H]1c1ccccc1N=[N+]=[N-]`, for which the composite z-score is -0.623.

In turn, `CCOc1cc(C(O)C2C=CC3C(=O)N(c4ccccc4)C(=O)C3N2Nc2ccccc2)ccc1O` (stereo not drawn) gave a composite z-score of -0.988.

As to `O=C1O[C@H](c2ccccc2)[C@H](c2ccccc2)N2[C@H]1[C@@H](C(=O)NC[C@H](O)c1ccccc1)[C@]1(C(=O)Nc3ccccc31)[C@H]2c1ccc(OCCO)cc1`, the composite z-score was 0.25.

Compound `COc1ccc(C(O)C2C=CC3C(=O)N(C)C(=O)C3N2N2CCCCC2)c2ccccc12` (stereo not drawn) returned a composite z-score of -0.147.

`CN1C(=O)[C@]2(Cc3ccccc3)N=C(c3ccc(OCCCO)cc3)O[C@@H]2c2ccccc21`: the composite z-score is 0.572.

For the compound `C=CCOC(=O)[C@H]1[C@@H]2C(=O)O[C@@H](c3ccccc3)[C@@H](c3ccccc3)N2[C@@H](c2ccc(OCCOC(=O)[C@@H]3C[C@@H]4C(=O)N[C@@H](CCCCN(C)C)C(=O)N4[C@@H]3c3ccc(O)cc3)cc2)[C@]12C(=O)Nc1ccc(I)cc12`, the composite z-score is 1.24.

For `CC(C)(C)OC(=O)CC[C@@]1(C(=O)NCC(O)CO)N=C(c2ccc(OCCCO)cc2)O[C@@H]1c1ccccc1N=[N+]=[N-]` (stereo partly drawn), the composite z-score was -0.121.

`O=C1NCC(=O)N2[C@@H]1C[C@@H](C(=O)O)[C@H]2c1cccc(OCCO)c1` came in with a composite z-score of 1.6.

The compound `CC(C)OC(=O)C=C1C[C@@H](c2ccccc2C(F)(F)F)O[C@@H](c2ccccc2C(F)(F)F)O1` yielded a composite z-score of 0.0577.

For `C=CCOC(=O)[C@@H]1[C@H]2C(=O)O[C@H](c3ccccc3)[C@H](c3ccccc3)N2[C@H](c2ccc(OCCOC(=O)[C@@H]3C[C@@H]4C(=O)N5CCC[C@H]5C(=O)N4[C@@H]3c3ccc(O)cc3)cc2)[C@@]12C(=O)Nc1ccc(I)cc12`, the composite z-score was 0.593.

The compound `COc1cc2c(cc1OC)CN(C(=O)[C@H]1[C@@H]3C(=O)O[C@@H](c4ccccc4)[C@@H](c4ccccc4)N3[C@@H](c3ccc(O)cc3)[C@]13C(=O)Nc1ccc(C#CC4=CCCCC4)cc13)CC2` registered a composite z-score of 0.575.

Compound `COc1ccc(C(=O)Nc2ccc(CN3C(=O)[C@@]4(O[C@@H](CC(=O)N5CCC[C@H]5CO)[C@H]([Si](C)(C)c5ccc(OC)cc5)[C@H]4C)c4ccccc43)cc2)cc1` registered a composite z-score of 0.989.

Compound `[N-]=[N+]=NCc1ccccc1C[C@]1(C(=O)NCC(O)CO)N=C(c2ccc(OCCCO)cc2)O[C@H]1c1ccccc1` (stereo partly drawn) displayed a composite z-score of -0.911.

With `COc1ccc([Si](C)(C)[C@H]2[C@H](CCO)O[C@@]3(C(=O)N(Cc4ccc(N5C(=O)COc6ccccc65)cc4)c4ccccc43)[C@@H]2C)cc1`, the composite z-score was -1.13.

In the case of `C=C(COC)/C(=C/C[C@H](OC(=O)c1ccncc1)c1ccc(OCCO)cc1)c1cnc2ccccc2c1`, the composite z-score was 1.26.

The compound `C=CCOC(=O)[C@@H]1[C@H]2C(=O)O[C@H](c3ccccc3)[C@H](c3ccccc3)N2[C@H](c2ccc(OCCOC(=O)[C@@H]3C[C@@H]4C(=O)N[C@@H](Cc5ccccc5)C(=O)N4[C@@H]3c3ccc(O)cc3)cc2)[C@@]12C(=O)Nc1ccc(I)cc12` gave a composite z-score of 0.918.
